# Screening data: PubChem BioAssay, National Center for Advancing Translational Sciences (NCATS)
# An excerpt weighted towards active compounds, which were near 17% of everything screened.
# DT40 TDP1 CPT – qHTS for Inhibitors of human tyrosyl-DNA phosphodiesterase 1 (TDP1): qHTS in cells in presence of CPT; chicken DT40 Tdp1-/-;hTDP1 cells + 20 nM CPT, ATP luminescence, 48 h; Potency, µM (series often up to 46.2 µM), for the others: at the highest dose activity change, negative = growth inhibition, most hits filed as inhibitors; hit rate 12% among 420,000; AID 686979, 2013; note: % is set by controls: 0 for no effect and ±100 for the full control effect; nearly all actives have a fitted effect of over 55% in size
#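 Cell growth measured by CellTiter-Glo luminescence after a minimum 48 h, 37 C compound exposure with 20 nM CPT in Tdp1-knockout DT40 cells stably expressing hTDP1, seeded 400/well; qHTS titration format.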
# DT40 TDP1 no CPT – qHTS for Inhibitors of human tyrosyl-DNA phosphodiesterase 1 (TDP1): qHTS in cells in absence of CPT; DT40 Tdp1-/- hTDP1 cells, no CPT, ATP luminescence, 48 h; Potency, µM (top dose mostly 46.2 µM), for the others: top-dose activity change, negative = growth inhibition, most hits filed as inhibitors; hit rate 15% among 420,000; note: % is set by controls: 0 for no effect and ±100 for the full control effect; nearly all actives have a fitted effect of over 55% in size
#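 A cellular qHTS used chicken DT40 cells lacking endogenous Tdp1 but carrying stably transfected human TDP1. Compounds were applied without camptothecin, and cell growth kinetics were judged by ATP-dependent luminescence after ≥48 hr.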
# ClpP mod – qHTS Assay for Activators of ClpP. ATP-dependent Clp protease proteolytic subunit (Bacillus subtilis (strain 168)), P80244. Potency, µM (highest dose often 57.5 µM), for inactives: at the highest dose activity change, negative = active. hit rate 1.9% among 340,000. purified B. subtilis ClpP, FRET peptide cleavage, 20 min. AID 651965, 2013; active = well fitted falling curve with a large enough effect; inconclusive = small, poorly fitted or top-dose-only effect; inactive = no such curve, though single readings can be large or run the other way; note: the source files actives as falling curves though it sought activators and does not explain the sign; nearly all actives have a fitted effect of over 65% in size
# Target sequence (P80244 whole entry, looked up): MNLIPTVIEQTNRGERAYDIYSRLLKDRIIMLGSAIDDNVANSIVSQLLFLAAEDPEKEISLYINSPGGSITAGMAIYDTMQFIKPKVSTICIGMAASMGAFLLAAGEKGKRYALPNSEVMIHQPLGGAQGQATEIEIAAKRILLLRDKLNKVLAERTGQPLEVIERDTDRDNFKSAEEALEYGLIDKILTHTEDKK
#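 Purified B. subtilis ClpP, 10 microg/mL final in Tris/HCl pH8 with KCl, BSA, glycerol and Tween-20, cleaved an Abz/nitrotyrosine-quenched decapeptide. Fluorescence (ex 320, em 430) was read at 0 and 20 min at room temperature. Delta was normalized to 5.8 microM ADEP and DMSO/no-enzyme controls.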
# TDP1 block – qHTS Assay for Inhibitors of Tyrosyl-DNA Phosphodiesterase (TDP1); recombinant TDP1, AlphaScreen DNA substrate cleavage; Potency, µM (doses to about 130 µM), for inactives: at the top dose activity change, negative = inhibition, most hits filed as inhibitors; hit rate 0.28% among 350,000; AID 485290, 2010; note: % is set by controls: 0 for no effect and ±100 for the full control effect; nearly all actives have a fitted effect of over 40% in size
#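 Here, a 5' biotin and 3' phosphotyrosine-FITC DNA oligonucleotide reports Tdp1 activity: intact substrate bridges AlphaScreen beads, while cleavage leaves a 3' phosphate and drops signal. All incubations at room temperature.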
# * hit, by the source's call; ? = inconclusive; / = not tested or not shown; [ ] = another dose, or the depositor's remark. Unless noted, calls come from the whole dose curve; as a rule, active = well fitted curve in the direction sought with a large enough effect; inconclusive = small, poorly fitted or top-dose-only effect, or another doubt; inactive = no such curve, though single readings can be large; an effect the other way counts as inactive or inconclusive. Potency is the fitted concentration of half-maximal effect.
SMILES,DT40 TDP1 CPT,DT40 TDP1 no CPT,ClpP mod,TDP1 block
CCC(=O)c1ccc(OCC(=O)Nc2ccccc2N2CCCCC2)cc1,2.6µM*,2.9µM*,1%,0%
Cc1ccc(N=Cc2c(C)[nH]n(-c3nc4ccccc4[nH]3)c2=O)cc1,3.3µM*,4.1µM*,-7%,8%
Cc1ccc(CN(C)C(=O)c2cc(COc3ccc(F)cc3Cl)on2)o1,?,-22%,/,6%
COC(=O)c1ccc(Oc2nc3ccccc3n3c(C)nnc23)cc1,-14%,10%,-5%,/
Cc1ccc(C2(C(=O)N3CCC(n4nc(-c5ccccc5)oc4=O)CC3)CC2)cc1,?,?,0%,4%
CN(Cc1ccco1)c1ncnc2ccc(-c3ccc4c(ccn4C)c3)cc12,/,/,/,3%
O=C(Nc1cccc2ccccc12)OC1C=CS(=O)(=O)C1 (stereo not drawn),?,21µM*,0%,2%
COc1ccc(C)cc1NC(=O)C(=O)NNC(=O)COc1ccc(Cl)cc1,?,23µM*,-2%,5%
CCn1c2c(c(=O)n3ncc(C(=O)N4CCN(c5ccc(Cl)cc5)CC4)c13)CN(Cc1ccc(OC)cc1)CC2,2.3µM*,1.6µM*,?,9%
CCC(c1nnnn1C1CCCC1)N1CCN(c2cccc(OC)c2)CC1 (stereo not drawn),?,16µM*,/,0%
CCOC(=O)c1c(C)nc2c(c1C)/C(=N/O)CC(C)(C)C2,?,23µM*,-1%,1%
CCCS(=O)(=O)NC(=O)C1(C)CCN(C(=O)c2ccc(F)cc2Cl)C1 (stereo not drawn),0%,-12%,-1%,/
CC(=O)N1c2ccccc2Sc2ccccc21,-4%,-30%,-1%,/
Cc1cccc(Nc2nc(-c3cccs3)cs2)n1,?,23µM*,1%,1%
OC1(CN2CCOCC2)C2CN3CCN(C2)CC1(c1ccccc1)C3 (stereo not drawn),29µM*,?,-4%,5%
COc1ccc(Cl)cc1NC(=O)N1CCC(CN2CCc3ccccc3C2)CC1,?,?,-6%,2%
Cc1ccc(S(=O)(=O)N2CCC(C(=O)OCCOc3cccc(C)c3)CC2)cc1,-4%,1%,2%,-7%
CC(=O)Nc1cc2c3c(c1)CC(=O)N3CCC2,0%,-3%,-1%,4%
CC1CN(C(=O)N2c3ccccc3Sc3ccccc32)C(C)CC1=O (stereo not drawn),?,?,-1%,-1%
Cc1ccccc1NCC(=O)N/N=C/c1c(C)c(C(=O)c2ccc(Cl)cc2)n2ccccc12,16µM*,16µM*,1%,-1%
Cc1nc2ccc(Cc3ccc4nc(C)[nH]c4c3)cc2[nH]1,26µM*,?,1%,-1%
C(=C\c1ccccc1)/CN1CCN(C(c2ccccc2)c2nnnn2C2CCCCC2)CC1 (stereo not drawn),?,13µM*,-1%,/
COc1ccc(OC)c(NC(=O)Cn2ccn(-c3ccc(F)cc3)c(=O)c2=O)c1,0%,20%,-5%,5%
CCCOc1ccc(C(=O)N2CCN(c3ccc(N)cc3Cl)CC2)cc1,23µM*,21µM*,0%,9%
Cc1ccc(-n2nc3c(c2NC(=O)c2ccc4c(c2)OCO4)CS(=O)C3)c(C)c1 (stereo not drawn),0%,-13%,-3%,/
SMILES,DT40 TDP1 CPT,DT40 TDP1 no CPT,ClpP mod,TDP1 block
Cc1ccc(S(=O)(=O)c2nc(Cc3ccccc3)oc2N2CCOCC2)cc1,1%,-18%,/,-10%
O=C(COc1ccccc1C(=O)Nc1ccccc1)Nc1ccccc1-c1ccccc1,13µM*,?,-27%,/
COc1ccc(-n2cc(C(=O)Nc3ccccc3C#N)c3ccccc3c2=O)cc1,-18%,?,-6%,0%
Cc1ccc(S(=O)(=O)Nc2ccc3cc([N+](=O)[O-])ccc3c2[N+](=O)[O-])cc1,?,23µM*,/,/
Cc1[nH]c2ccc(C(=O)OCC(=O)NC3(C#N)CCCCC3)cc2c1C,-25%,-20%,-5%,-2%
Cc1cc(OCC(=O)OCC(=O)NCC2CCCO2)ccc1Cl (stereo not drawn),-2%,-22%,2%,0%[56.1 µM]
CN(C(=O)CSc1nc2ccccc2[nH]1)c1ccc(F)cc1,-14%,-16%,0%,-1%
F[B-](F)(F)COc1ccccc1,3%,-10%,0%,/
COc1ccccc1CCC(=O)OCc1csc(CC(=O)Nc2ccccc2C)n1,14%,22%,-2%,-3%
Cc1ccc(C(=O)Nc2nnc(-c3ccco3)o2)cc1C,23µM*,15µM*,-1%,5%
Fc1cccc(Nc2nc(-c3ccncc3)nc3ccccc23)c1,/,/,-12%,5%
Oc1c(C(c2ccc(Cl)cc2)N2CCC3(CC2)OCCO3)sc2nc(-c3ccco3)nn12 (stereo not drawn),-18%,-20%,1%,3%
CCOC(=O)c1nnc(-c2ccc(C)cc2)nc1Sc1ccc(Cl)cc1,8.2µM*,8.2µM*,-2%,8%
Cc1ccc(-c2nc(CS(=O)(=O)CC(=O)Nc3cc(F)ccc3F)c(C)o2)cc1,-18%,?,1%,/
O=C(Cc1cnc2ncnn2c1)N1CCc2c([nH]c3ccccc23)C1c1ccccc1F (stereo not drawn),-23%,?,/,5%
COc1ccc2oc(=O)c(C(=O)NCc3cccnc3)cc2c1,-9%,-3%,28µM*,-2%
CCOc1ccc(NC(=O)c2nc(S(=O)(=O)Cc3ccccc3C)ncc2Cl)cc1,1µM*,0.71µM*,-7%,/
COc1ccc(NC(=O)C(c2ccc(C)cc2)N(C)C(=O)/C=C\c2ccc3c(c2)OCO3)cc1 (stereo not drawn),?,?,-1%,6%
COc1cc(CN2CCC(CO)(Cc3cccc(C(F)(F)F)c3)CC2)ccc1F,21µM*,23µM*,0%,8%
CC1CC(C)CN(C(=O)/C(=C\c2ccccc2)c2ccccc2)C1 (stereo not drawn),16µM*,13µM*,-1%,-8%
O=C(NC(=S)Nc1ccc(Cl)cn1)c1cc([N+](=O)[O-])ccc1N1CCOCC1,-3%,4%,-1%,4%
CN1CCN(Cc2cn[nH]c2-c2ccc(F)cc2F)[C@@H](c2ccccc2)C1,0%,-14%,/,3%
CCOC(=O)N1CCN(C(=O)CNS(=O)(=O)c2c(C)cc(C)cc2C)CC1,-7%,-9%,/,-3%
COc1cc2c(c(OC)c1OC)-c1ccc(OC)c(=O)cc1C(NC(=O)c1ccccc1)CC2 (stereo not drawn),0.0092µM*,0.018µM*,1%,/
